Experiment [1] addresses Rap guanine nucleotide exchange factor 3 (Homo sapiens) (UniProt O95398). The experiment in a line: Confirmatory qHTS for antagonist of cAMP-regulated guanine nucleotide exchange factor 3 (EPAC1) (AID 1645880). Further: nearly all actives have a fitted effect of over 55% in size. Further: potency means the concentration at half of the fitted maximal effect. The method, boiled down:
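Nucleotide exchange uses 100 nM EPAC1, 250 nM RAP1B-BODIPY-GDP and 50 uM GDP, with compounds in a concentration-titration series. After 5 min at room temperature, fluorescence (480 nm ex/540 nm em) is read every 5 min for 30 min. Data are normalized to control ATA and DMSO.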
For orientation: In qHTS, concentration-response curves come from the screen itself.

The target is the same in experiment [2]. The experiment in a line: Confirmatory qHTS for agonist of cAMP-regulated guanine nucleotide exchange factor 3 (EPAC1) (AID 1645881).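 Further: EPAC1 catalysed release of BODIPY-GDP from Rap1B seen as fluorescence loss; 100% = effect of cAMP agonist control; nearly all actives have a fitted effect of over 75% in size.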
The target of experiment [3] is Rap guanine nucleotide exchange factor 4 (Homo sapiens) (UniProt Q8WZA2). The experiment in a line: Confirmatory qHTS for agonist of cAMP-regulated guanine nucleotide exchange factor 4 (EPAC2) (AID 1645884).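 Further: nucleotide exchange releases bodipy-GDP from Rap1 and this lowers its fluorescence; on the % scale 0 is the no-effect control and ±100 the full control effect; nearly all actives have a fitted effect of over 65% in size.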
Experiment [4] has the same target. Kind of experiment: Confirmatory qHTS for antagonist of cAMP-regulated guanine nucleotide exchange factor 4 (EPAC2) (AID 1645885). Further: nearly all actives have a fitted effect of over 25% in size. Further: potency means the concentration at half of the fitted maximal effect. On activity change, negative = inhibition: on the % scale 0 is the no-effect control and ±100 the full control effect.
Experiment [5] deals with Rap guanine nucleotide exchange factor 3 (Homo sapiens) (UniProt O95398). Kind of experiment: Counterscreen qHTS for antagonist of cAMP-regulated guanine nucleotide exchange factor 3 (EPAC1) (AID 1645888).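 Further: fluorescence loss as bound BODIPY-GDP is released from Rap1B; % of control where 0% means no effect.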 The method, boiled down:
(§1)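 Rap1B-BODIPY-GDP 250 nM + GDP 50 uM; cpds 7-pt, final 9.74 nM–152 uM (activator mode) or from 7.32 nM upwards (inhibitor mode); RT; FI 480/540 nm at 5 and 30 min, then ± cAMP, reread.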
(A counterscreen serves to expose hits that act by an unwanted route or on another target.)

The target is the same in experiment [6]. The experiment in a line: Counterscreen qHTS for agonist of cAMP-regulated guanine nucleotide exchange factor 3 (EPAC1) (AID 1645889). Further: % of control where 0% means no effect; nearly all actives have a fitted effect of over 40% in size. In short, it runs like this: as §1

Records with an inconclusive call do not appear. A number with no mark means an inactive call. Calls of active or inactive are those of the source. The call rests on the fitted dose curve; in most records, active means well fitted curve in the direction sought with a large enough effect; inconclusive means small, poorly fitted or top-dose-only effect, or another doubt; inactive means no such curve, though single readings can be large; an effect the other way counts as inactive or inconclusive.

Rap guanine nucleotide exchange factor 3 (Homo sapiens), sequence (O95398 whole entry, looked up): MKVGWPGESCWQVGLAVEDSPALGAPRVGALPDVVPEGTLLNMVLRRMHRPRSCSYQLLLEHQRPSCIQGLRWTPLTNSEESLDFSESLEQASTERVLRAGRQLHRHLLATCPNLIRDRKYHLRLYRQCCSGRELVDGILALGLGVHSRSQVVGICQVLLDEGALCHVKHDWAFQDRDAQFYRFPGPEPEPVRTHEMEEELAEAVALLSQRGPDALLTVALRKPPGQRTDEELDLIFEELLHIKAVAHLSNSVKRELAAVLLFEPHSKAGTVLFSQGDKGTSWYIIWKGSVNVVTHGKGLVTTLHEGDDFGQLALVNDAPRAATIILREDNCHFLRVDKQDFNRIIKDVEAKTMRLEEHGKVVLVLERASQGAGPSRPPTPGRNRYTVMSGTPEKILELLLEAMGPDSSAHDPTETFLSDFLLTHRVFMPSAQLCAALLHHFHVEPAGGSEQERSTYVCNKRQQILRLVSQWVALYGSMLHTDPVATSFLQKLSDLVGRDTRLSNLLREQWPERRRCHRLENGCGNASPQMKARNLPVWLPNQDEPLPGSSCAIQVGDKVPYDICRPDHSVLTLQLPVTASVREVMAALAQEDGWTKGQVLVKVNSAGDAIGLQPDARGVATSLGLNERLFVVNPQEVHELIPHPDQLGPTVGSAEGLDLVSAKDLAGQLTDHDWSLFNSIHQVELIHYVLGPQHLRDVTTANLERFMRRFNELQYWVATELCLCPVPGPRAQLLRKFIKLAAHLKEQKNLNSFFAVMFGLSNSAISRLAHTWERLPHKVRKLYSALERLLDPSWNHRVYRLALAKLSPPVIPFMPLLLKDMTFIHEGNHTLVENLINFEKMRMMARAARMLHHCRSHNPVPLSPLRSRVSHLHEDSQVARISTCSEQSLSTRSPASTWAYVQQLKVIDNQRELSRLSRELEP
Rap guanine nucleotide exchange factor 4 (Homo sapiens), sequence (Q8WZA2 whole entry, looked up): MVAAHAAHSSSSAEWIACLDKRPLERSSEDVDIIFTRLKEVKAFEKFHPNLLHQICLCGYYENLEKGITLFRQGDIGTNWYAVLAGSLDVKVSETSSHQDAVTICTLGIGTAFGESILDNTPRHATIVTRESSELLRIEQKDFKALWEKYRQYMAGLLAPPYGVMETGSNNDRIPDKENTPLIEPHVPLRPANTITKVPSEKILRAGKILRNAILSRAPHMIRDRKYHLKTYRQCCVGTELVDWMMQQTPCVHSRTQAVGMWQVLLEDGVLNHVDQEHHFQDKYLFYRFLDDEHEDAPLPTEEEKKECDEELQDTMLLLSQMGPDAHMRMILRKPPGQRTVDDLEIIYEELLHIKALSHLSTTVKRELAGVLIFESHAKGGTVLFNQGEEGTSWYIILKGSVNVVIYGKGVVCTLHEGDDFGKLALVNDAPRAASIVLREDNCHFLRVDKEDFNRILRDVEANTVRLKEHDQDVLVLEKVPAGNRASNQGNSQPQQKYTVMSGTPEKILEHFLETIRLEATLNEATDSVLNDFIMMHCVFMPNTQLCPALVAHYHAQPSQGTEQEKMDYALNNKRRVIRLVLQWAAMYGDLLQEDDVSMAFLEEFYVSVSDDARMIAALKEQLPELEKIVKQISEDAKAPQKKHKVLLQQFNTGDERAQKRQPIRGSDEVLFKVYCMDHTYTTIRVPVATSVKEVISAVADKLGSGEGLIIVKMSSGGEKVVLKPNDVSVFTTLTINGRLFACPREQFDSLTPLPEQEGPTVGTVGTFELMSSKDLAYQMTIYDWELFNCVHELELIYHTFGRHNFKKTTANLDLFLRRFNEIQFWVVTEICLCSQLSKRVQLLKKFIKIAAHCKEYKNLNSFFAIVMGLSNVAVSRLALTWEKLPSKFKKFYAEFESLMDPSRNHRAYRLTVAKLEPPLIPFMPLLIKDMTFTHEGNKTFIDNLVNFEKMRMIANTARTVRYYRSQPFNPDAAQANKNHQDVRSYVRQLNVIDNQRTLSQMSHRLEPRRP

With `CC(OC(=O)CN1C(=O)COc2ccccc21)C(=O)NCc1ccc(F)cc1` (stereo not given), the Potency entry in experiment [1], in experiment [2], in experiment [3], in experiment [4], in experiment [5] and in experiment [6] was “inactive” in each case.
As to `COc1ccc(C(=O)N2CCc3cc(OC)c(OC)cc3C2c2ccc(OC)c(OC)c2)cc1` (stereo not given), the Potency entry in experiment [1], in experiment [2] and in experiment [4] was “inactive” each time. Also, the activation was 5.17% [at 17.1 µM, percent relative to cAMP agonist control] in experiment [3] and 15.1% [at 30.8 µM] in experiment [6]. Besides, the activity change, negative = inhibition in experiment [5] is -5.18% [at 30.8 µM].
In the case of `O=C(NC1CCC(O)CC1)c1cccc2cccnc12` (stereo not given), the Potency result in experiment [1], in experiment [2], in experiment [3], in experiment [4], in experiment [5] and in experiment [6] was “inactive” throughout.
Turning to `CCOc1ccc(C(C(=O)NC2CCCC2)N(C(=O)c2snc(C(N)=O)c2N)C2CCCC2)cc1` (stereo not given), the Potency entry in experiment [1], in experiment [2], in experiment [3], in experiment [4], in experiment [5] and in experiment [6] was “inactive” in each case.
Regarding `COc1cccc(NC(=O)CN(C)C(=O)CNC(=O)c2ccc(Oc3ccccc3)cc2)c1`, the Potency result in experiment [1], in experiment [2] and in experiment [4] was “inactive” throughout. Moreover, the activation was 6.73% [at 17.1 µM, percent relative to cAMP agonist control] in experiment [3] and 29.7% [at 30.8 µM] in experiment [6]. In experiment [5], the activity change, negative = inhibition was -3.89% [at 30.8 µM].
Regarding `CCCCSc1nc2c(c(=O)n1CC)SC(C)C2` (stereo not given), the Potency entry in experiment [1], in experiment [2] and in experiment [4] was “inactive” throughout. The activation was -4.2% [at 17.1 µM, percent relative to cAMP agonist control] in experiment [3] and 5.23% [at 30.8 µM] in experiment [6]. Moreover, the activity change, negative = inhibition in experiment [5] was 2.79% [at 30.8 µM].
As to `C=CCn1c(O)c(N=NC(=O)CNC(=O)/C=C/c2ccc(OC)cc2)c2ccccc21`, the Potency entry in experiment [1], in experiment [2], in experiment [3], in experiment [4], in experiment [5] and in experiment [6] was “inactive” in each case.
In the case of `O=C(O)CN1C(=O)/C(=C\c2cccc(OCc3ccc(Cl)cc3Cl)c2)SC1=S`, the Potency in experiment [1] was 44.7 µM (active); in experiment [4], 301 nM (active). Also, the Potency result in experiment [2] was “inactive”. In addition, the activation in experiment [3] is 19.7% [at 17.1 µM, percent relative to cAMP agonist control]; in experiment [6] it was 8.88% [at 30.8 µM]. In experiment [5], the activity change, negative = inhibition was -5.98% [at 30.8 µM].
Regarding `CC1CCc2c(sc(NC(=O)Cc3ccccc3)c2C(=O)Nc2ccc(Cl)cc2)C1` (stereo not given), the Potency result in experiment [1], in experiment [2], in experiment [3], in experiment [4], in experiment [5] and in experiment [6] was “inactive” in each case.
Turning to `Cc1ccc(C2=NOC(=O)/C2=C\c2ccc(C)o2)cc1`, the Potency in experiment [1] was 75.7 µM (active). For the same compound, the Potency result in experiment [2], in experiment [3], in experiment [4], in experiment [5] and in experiment [6] was “inactive” each time.
Turning to `COc1cccc(/C=C2\SC(=S)N(C(Cc3ccccc3)C(=O)O)C2=O)c1` (stereo not given), the Potency in experiment [1] is 47.8 µM (active). The Potency entry in experiment [2], in experiment [3], in experiment [4], in experiment [5] and in experiment [6] was “inactive” each time.
For the compound `Cn1c2ccccc2c2cc(/C=N/NC(=O)c3cc(O)ccc3O)ccc21`, the Potency in experiment [1] is 25.1 µM (active). In addition, the Potency result in experiment [2] and in experiment [4] was “inactive” each time. Also, the activation is -2.01% [at 17.1 µM, percent relative to cAMP agonist control] in experiment [3] and 29.4% [at 30.8 µM] in experiment [6]. For the same compound, the activity change, negative = inhibition in experiment [5] was -0.77% [at 30.8 µM].
`CC(/C=C1\SC(=S)N(NS(=O)(=O)c2ccccc2)C1=O)=C\c1ccccc1`: in experiment [1], the Potency was 22.4 µM (active). Moreover, the Potency result in experiment [2] and in experiment [4] was “inactive” each time. For the same compound, the activation was 7.93% [at 17.1 µM, percent relative to cAMP agonist control] in experiment [3] and 7.68% [at 30.8 µM] in experiment [6]. The activity change, negative = inhibition in experiment [5] was -10.4% [at 30.8 µM].
On to `Cc1cccc(CN2[C@@H](CC(C)C)COCCS2(=O)=O)c1`, for which the Potency result in experiment [1], in experiment [2], in experiment [3], in experiment [4], in experiment [5] and in experiment [6] was “inactive” in each case.
Turning to `Cc1ccc2[nH]cc(C(c3ccccc3)c3ccc(C)s3)c2c1` (stereo not given), the Potency entry in experiment [1], in experiment [2], in experiment [3], in experiment [4], in experiment [5] and in experiment [6] was “inactive” in each case.
For `O=C(CNC(=O)c1sc2ccccc2c1Cl)Nc1ccccc1F`, the Potency result in experiment [1], in experiment [2] and in experiment [4] was “inactive” in each case. Further, the activation was 11.8% [at 17.1 µM, percent relative to cAMP agonist control] in experiment [3] and 2.6% [at 30.8 µM] in experiment [6]. In experiment [5], the activity change, negative = inhibition was -19.6% [at 30.8 µM].
Turning to `O=C(N/N=C/c1cc(Br)c(O)c(Br)c1)c1cc2c(ccc3ccccc32)o1`, the Potency in experiment [1] was 39.8 µM (active). The Potency entry in experiment [2] and in experiment [4] was “inactive” in each case. The activation was -5.24% [at 17.1 µM, percent relative to cAMP agonist control] in experiment [3] and 1.28% [at 30.8 µM] in experiment [6]. Also, the activity change, negative = inhibition in experiment [5] is -6.71% [at 30.8 µM].
Regarding `CCOc1cc(-c2nnc(NC(=O)C3=COCCO3)o2)cc(OCC)c1OCC`, the Potency entry in experiment [1], in experiment [2] and in experiment [4] was “inactive” in each case. Also, the activation is -6.21% [at 17.1 µM, percent relative to cAMP agonist control] in experiment [3] and 5.03% [at 30.8 µM] in experiment [6]. The activity change, negative = inhibition in experiment [5] was 3.19% [at 30.8 µM].
`Cc1ccc(-n2nc3c(=O)n(CCCC(=O)NCc4ccccc4C)nc(C)c3c2C)cc1`: the Potency entry in experiment [1], in experiment [2], in experiment [3], in experiment [4], in experiment [5] and in experiment [6] was “inactive” each time.
On to `Cc1cccc(-c2nc(SCC(=O)Nc3cccc(C(F)(F)F)c3)n3[nH]c(=O)cc3n2)c1`, for which, in experiment [1], the Potency is 84.9 µM (active). Moreover, the Potency result in experiment [2], in experiment [3], in experiment [4], in experiment [5] and in experiment [6] was “inactive” each time.

(Values after PubChem BioAssay (NCATS).)
